A selection: hits, their analogues and other compounds. The true share with any hit is near 8.1%.
NOMO-1 viab: STK33 inhibitor candidate reducing NOMO-1 cell viability. NOMO-1 AML viability, CellTiter-Glo luminescence, 72 h. inhibition, % (no concentration beside the values). 37,000 tested, 7.5% active; in the data active = inhibition above about 80%; inconclusive = no clear call, values can overlap the other calls
Shh pathway inh: Sonic Hedgehog pathway inhibition. Shh-LIGHT2 Gli-luciferase reporter, 30 h. inhibition, % (test concentration not listed). 22,000 tested, 2.1% active. AID 2313;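 active = mean inhibition across valid replicates above about 65%, limit read from the data; inconclusive = mean under the limit, yet half or more replicates past it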;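 also: pathway switched on by Shh-conditioned medium diluted 1 in 25 in low serum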
MITF inhib: blocks MITF activity; TRPM1 promoter luciferase, luminescence, 24 h; inhibition, % (test concentration not listed); 37,000 tested, 0.28% active; AID 2240; in the data active = inhibition above about 85%; inconclusive = no clear call, values can overlap the other calls; inactive = below about 68%;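 also: human melanocyte line stably carrying TRPM1 promoter luciferase reporter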
Of the large screens only hits and unclear results are named; the others gave an inactive call.

C[C@H]1CN([C@@H](C)CO)C(=O)c2cc(NC(=O)Nc3ccc(F)cc3)ccc2O[C@H]1CN(C)Cc1ccc(-c2ccccc2)cc1	NOMO-1 viab 111
C[C@H](CO)N1C[C@H](C)[C@@H](CN(C)Cc2ccc3c(c2)OCO3)Oc2c(NC(=O)c3ccc(-c4nccs4)cc3)cccc2C1=O	none
COc1ccc(Cl)cc1CN1CCC(CNC(=O)Nc2cccc(Cl)c2)CC1	none (no result: Shh pathway inh)
COc1ccc(S(=O)(=O)Nc2cccc3c2O[C@H](CN(C)C(=O)Nc2ccc(F)cc2)[C@@H](C)CN([C@H](C)CO)C3=O)cc1	none (no result: Shh pathway inh)
C[C@H](CO)N1C[C@H](C)[C@@H](CN(C)Cc2ccc(Oc3ccccc3)cc2)Oc2ccc(NS(=O)(=O)c3ccccc3)cc2C1=O	none (no result: Shh pathway inh)
CCOC(=O)c1c(NC(=O)COc2cc(C)ccc2C)sc2c1CCC2	none (no result: Shh pathway inh)
Cc1ccccc1NC(=O)CSc1nc(-c2ccc(Cl)cc2)cc(C(F)(F)F)n1	NOMO-1 viab 95 (no result: Shh pathway inh)
COc1ccc(CCC(=O)O)c(O)c1	none
O=C(CCC(=O)N(Cc1ccccc1)Cc1ccccc1)Nc1ccc(F)cc1	none
Cc1c(C(=O)C2C(=O)C(=O)N(CCN3CCOCC3)C2c2ccccn2)cnn1-c1ccccc1 (stereo not given)	none (no result: Shh pathway inh)
O=C(CCN1C(=O)c2ccccc2S1(=O)=O)Nc1ccc(Oc2ccccc2)cc1	none (no result: Shh pathway inh)
COc1ccccc1CCNC(=O)c1cc(-c2ccncc2)nc2c(C)c(Cl)ccc12	none (no result: Shh pathway inh)
CO[C@@]12[C@@H]3NC3CN1C1=C(C(=O)C(N)=C(C)C1=O)[C@@H]2COC(N)=O (stereo not given in full)	NOMO-1 viab 106, Shh pathway inh 67
C=C(C(=O)O[C@H]1C[C@]2(C)C(C(C=O)CC[C@H]2O)[C@H]2OC(=O)C(=C)[C@H]12)C(O)CO (stereo not given in full)	NOMO-1 viab 104
Cn1c(CN2CCOCC2)nnc1SCC(=O)Nc1cc(C(F)(F)F)ccc1Cl	none (no result: Shh pathway inh)
Cc1ccc(NC(=O)COc2ccc(C(=O)Nc3ccc(Cl)cc3)cc2)cc1	none (no result: Shh pathway inh)
C[C@@H]1CN([C@H](C)CO)C(=O)c2cccc(NC(=O)Nc3ccc(F)cc3)c2O[C@H]1CN(C)Cc1ccc(C(=O)Nc2ccccc2N)cc1	NOMO-1 viab 127 (no result: Shh pathway inh)
COC(=O)c1ccccc1NC(=O)Cn1cnc2sc(C)c(C)c2c1=O	none (no result: Shh pathway inh)
C[C@H](CO)N1C[C@H](C)[C@@H](CN(C)C(=O)Nc2ccc(C(F)(F)F)cc2)Oc2c(NC(=O)Nc3ccccc3)cccc2C1=O	none
CC12CCC(c3c1nn(-c1ccccc1)c3C(F)(F)F)C2(C)C (stereo not given)	NOMO-1 viab 122.6, Shh pathway inh inconclusive
C[C@@H]1CN([C@H](C)CO)C(=O)c2cc(NC(=O)Nc3ccc(F)cc3)ccc2O[C@H]1CN(C)Cc1ccc(C(F)(F)F)cc1	NOMO-1 viab 117
C[C@@H]1CN([C@H](C)CO)C(=O)Cc2cc(NC(=O)CCCCCC(=O)Nc3ccccc3N)ccc2O[C@H]1CN(C)Cc1ccc(C(F)(F)F)cc1	NOMO-1 viab 114 (no result: Shh pathway inh)
C[C@H](CO)N1C[C@H](C)[C@@H](CN(C)Cc2ccc(-c3ccccc3)cc2)Oc2ccc(NS(=O)(=O)c3ccccc3)cc2C1=O	none (no result: Shh pathway inh)
COc1cc(COc2cc(N)c(Cl)cc2C(=O)CCC2CCN(CCNS(C)(=O)=O)CC2)cc(OC)c1	NOMO-1 viab 143
CCN(CC)C(=S)CSc1nc(-c2ccccc2)cc(-c2ccco2)c1C#N	NOMO-1 viab 88
Cc1ccc(S(=O)(=O)Nc2cccc3c2O[C@@H](CN(C)C(=O)Nc2ccc(C(F)(F)F)cc2)[C@@H](C)CN([C@H](C)CO)C3=O)cc1	none
Cc1cc(C)cc(NC(=O)CN(c2cc([N+](=O)[O-])ccc2C)S(C)(=O)=O)c1	none (no result: Shh pathway inh)
COc1ccc(CN(C)C[C@H]2Oc3ccc(NC(=O)Nc4ccc(OC)cc4)cc3CC(=O)N([C@H](C)CO)C[C@H]2C)cc1	none
O=C(COc1ccc(CO)cc1)Nc1ccccc1	none (no result: Shh pathway inh)
COc1c(O[C@@H]2O[C@H](CO)[C@@H](O)[C@H](O)[C@H]2O)cc2c(c1OC)-c1ccc(SC)c(=O)cc1C(NC(C)=O)CC2 (stereo not given in full)	none
CC1=C(C(=O)OC(C)C)C(c2ccccc2[N+](=O)[O-])n2ncnc2N1 (stereo not given)	none (no result: Shh pathway inh)
Cc1nc(-c2ccccc2)sc1C(=O)C1C(=O)C(=O)N(CCN2CCOCC2)C1c1ccccc1F (stereo not given)	none (no result: Shh pathway inh)

High-throughput results deposited in PubChem by Broad Institute.
